# Where a name gives a salt, the structure may show the parent alone.
# Legend:
# Assay in all cases: Euclidean distance of Cell Painting phenotypic profile (signed KS, 77 features) to DMSO centroid (dimensionless distance); 5 or 10 uM (library dependent); higher = stronger phenotypic change vs DMSO (phenoactivity)
# Conditions in all cases: 48 h
# 786-O = tested on: 786-O
# Procedure, shortened: (§1)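 Harmony extracted 77 features from 20X confocal images (9 fields/well) of stained cells, scoring each as a signed Kolmogorov-Smirnov statistic against same-plate vehicle wells. The cells, five cancer lines and a healthy fibroblast line, had received library compounds for 48 h at 10 or 5 uM depending on library, with 0.1% DMSO final. Phenoactivity is the Euclidean distance from each plate-position-corrected, correlation-weighted, top-dose replicate-averaged profile to the median vehicle profile.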
# A549 = tested on: A549
# Procedure, shortened: as §1
# DU145 = tested on: DU145
# Procedure, shortened: as §1
# FB = tested on: FB
# Procedure, shortened: as §1
# HEPG2 = tested on: HEPG2
# Procedure, shortened: as §1
# OVCAR4 = tested on: OVCAR4
# Procedure, shortened: as §1
SMILES,Euclidean distance (786-O),Euclidean distance (A549),Euclidean distance (DU145),Euclidean distance (FB),Euclidean distance (HEPG2),Euclidean distance (OVCAR4)
Cc1ccc(-c2ncc(Cl)cc2-c2ccc(S(C)(=O)=O)cc2)cn1 [Etoricoxib],0.705,0.64,0.802,1.09,0.559,0.802
CCOC(=O)c1ccc(N2NC(=O)C(=Cc3ccc([N+](=O)[O-])o3)C2=O)cc1,1.51,1.47,1.17,0.999,0.851,1.17
CNCC[C@H](Oc1cccc2ccccc12)c1cccs1 [Duloxetine HCl],1.15,1.43,1.55,1.48,2.34,1.46
COc1ccc(-c2coc3cc(O)cc(O)c3c2=O)cc1 [Biochanin A],0.496,0.937,0.839,0.805,1.1,0.958
Cc1ccccc1C(OCCN(C)C)c1ccccc1 (stereo unspecified) [Orphenadrine Citrate],1.08,0.794,1.23,0.881,2.08,1.07
CCn1c(=O)c(-c2cc(NC(=O)Nc3ccccc3)c(F)cc2Br)cc2cnc(NC)cc21,1.21,1.59,1.77,2.62,1.61,1.1
O=C1CC[C@H](N2Cc3c(OCc4ccc(CN5CCOCC5)cc4)cccc3C2=O)C(=O)N1 [Iberdomide(CC220)],1.05,1.02,0.711,1.32,1.24,0.967
CCCCCc1ccc(C)cc1O [Amylmetacresol],0.732,0.727,0.517,0.859,0.412,0.661
Cc1ccc(/C(=C\CN2CCCC2)c2cccc(/C=C/C(=O)O)n2)cc1 [Acrivastine],1.08,0.966,1.03,0.976,0.729,1.02
Cc1[nH]c(/C=C2\C(=O)Nc3ccccc32)c(C)c1CCC(=O)O [TSU-68 (SU6668. Orantinib)],0.704,0.699,0.85,0.825,0.787,0.814
C[C@H](CCC(=O)NCCS(=O)(=O)O)[C@H]1CC[C@H]2[C@@H]3[C@@H](O)C[C@@H]4C[C@H](O)CC[C@]4(C)[C@H]3CC[C@]12C [Tauroursodeoxycholic Acid (TUDCA)],0.663,1.8,0.772,1.04,0.686,1.23
N=C(N)NC(=N)NCCc1ccccc1 [Phenformin HCl],1.03,1.71,1.14,1.15,1.56,0.844
N[C@H](Cc1ccccc1)C(=O)O [D-Phenylalanine],1.65,1.05,0.814,0.864,0.733,0.852
CCCS(=O)(=O)Nc1ccc(F)c(C(=O)c2c[nH]c3ncc(Cl)cc23)c1F,0.904,1.4,0.951,1.12,2.17,0.992
Cc1cc(C)c2c(c1)[C@@H](N(Cc1cc(C(F)(F)F)cc(C(F)(F)F)c1)c1nnn(C)n1)CCCN2C[C@H]1CC[C@H](C(=O)O)CC1,1.71,1.7,1.3,1.05,1.05,1.25
NS(=O)(=O)c1ccc(NC(=O)Nc2ccc(F)cc2)cc1,0.711,1.08,1.36,1.37,1.44,0.718
COCC[n+]1c2c(n(Cc3cnccn3)c1C)C(=O)c1ccccc1C2=O [YM155 (Sepantronium Bromide)],5.76,5.14,7.03,5.89,3.26,5.47
COc1cc(NS(=O)(=O)c2ccc(N)cc2)ncn1 [Sulfamonomethoxine],0.83,0.926,0.778,0.916,0.669,1.12
CCOC(=O)c1ccc(NC2CCCCC2)c(N)c1 [Ferrostatin-1 (Fer-1)],0.915,1.54,1.71,1.18,0.921,1.09
CS(=O)(=O)c1cccc(C[C@H](NC(=O)c2c(Cl)cc3c(c2Cl)CCN(C(=O)c2ccc4ccoc4c2)C3)C(=O)O)c1 [Lifitegrast],1.08,0.823,1.53,1.16,0.431,1.27
C[C@H](Nc1ncnc2nc[nH]c12)c1cc2cccc(Cl)c2c(=O)n1-c1ccccc1 [Duvelisib (IPI-145. INK1197)],2.36,1.56,2.77,2.98,1.32,1.91
O=C(NOCC1CC1)c1ccc(F)c(F)c1Nc1ccc(I)cc1Cl,2.48,3.7,2.78,2.12,2.22,2.06
O=C1C[C@@H](c2ccc(O[C@@H]3O[C@H](CO)[C@@H](O)[C@H](O)[C@H]3O)cc2)Oc2cc(O)ccc21 [Liquiritin],1.07,0.817,0.781,1.59,0.642,1.16
CCNC(=O)CC[C@H](N)C(=O)O [L-Theanine],1.64,1.8,1.57,2.05,1.4,2.17
CCCN(CCC)C(=O)C1=Cc2ccc(-c3ccc(C(=O)N4CCCC4)cc3)cc2N=C(N)C1 [Motolimod (VTX-2337)],1.67,2.04,1.35,1.27,2.18,2.2
CC[C@H](Nc1ncnc2[nH]cnc12)c1nc2cccc(F)c2c(=O)n1-c1ccccc1 [CAL-101 (Idelalisib. GS-1101)],1.28,0.736,1.32,1.79,0.747,1.56
